# Compounds with a hit are over-represented: about 11% of the library has one in this group of screens.
# Luciferase inh = inhibitors of firefly (Photinus pyralis) luciferase; P08659; purified P. pyralis luciferase, luminescence, biochemical; Potency, µM (top dose mostly 115 µM), actives largely listed as inhibitors; 76,000 tested, 2.5% active; AID 1347043; active = well fitted curve in the direction sought with a large enough effect; inconclusive = small, poorly fitted or top-dose-only effect, or another doubt; inactive = no such curve, though single readings can be large; an effect the other way counts as inactive or inconclusive; also: nearly all actives have a fitted effect of over 65% in size
# Target sequence (P08659 whole entry, looked up): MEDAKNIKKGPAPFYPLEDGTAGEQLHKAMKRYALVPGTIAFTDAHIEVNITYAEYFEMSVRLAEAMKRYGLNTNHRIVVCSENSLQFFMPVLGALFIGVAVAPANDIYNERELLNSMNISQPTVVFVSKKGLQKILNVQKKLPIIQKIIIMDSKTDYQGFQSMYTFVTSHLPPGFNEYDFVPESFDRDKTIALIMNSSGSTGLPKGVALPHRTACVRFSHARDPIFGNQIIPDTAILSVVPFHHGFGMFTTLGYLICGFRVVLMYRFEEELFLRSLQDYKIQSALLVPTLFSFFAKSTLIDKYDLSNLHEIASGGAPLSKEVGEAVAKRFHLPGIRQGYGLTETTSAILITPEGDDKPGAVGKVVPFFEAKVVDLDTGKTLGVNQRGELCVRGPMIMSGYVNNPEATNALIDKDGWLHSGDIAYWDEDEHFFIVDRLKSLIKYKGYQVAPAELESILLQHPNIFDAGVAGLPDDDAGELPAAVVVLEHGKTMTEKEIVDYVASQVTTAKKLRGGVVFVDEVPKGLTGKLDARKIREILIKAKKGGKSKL
#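 Cell-free enzyme assay, 10nM P. pyralis luciferase, luciferin and ATP each at 10uM. Inhibition profiled over a 6-point titration, read as luminescence.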
# HEK293 tox = kills HEK 293 cells | 94,000 tested, 6.6% active | HEK 293 viability, ATP luminescence (CellTiter-Glo), 48-72 h | Potency, µM (titrated, usually from 115 µM), hits mostly inhibitors; active = well fitted curve in the direction sought with a large enough effect; inconclusive = small, poorly fitted or top-dose-only effect, or another doubt; inactive = no such curve, though single readings can be large; an effect the other way counts as inactive or inconclusive; also: nearly all actives have a fitted effect of over 60% in size
#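 Cells seeded first (HEK 293, 250 cells/well), then compound added by pintool. Incubation ran 48 or 72 hr at 37 degree Celsius. CellTiter-Glo was added and luminescence imaged after 10 min at room temperature.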
# hNpr1 antagonist = antagonists of human natriuretic peptide receptor Npr1; P16066; HEK293 hNpr1 GloSensor cGMP, ANP-stimulated luminescence; Potency, µM (top dose mostly 46.3 µM), actives largely listed as inhibitors; 76,000 tested, 1.6% active; AID 1347048; also: nearly all actives have a fitted effect of over 60% in size
#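 Compound pre-incubated 30 min at room temperature on GloSensor-loaded HEK293 cells stably carrying hNpr1 and the pGS-40F cGMP biosensor. Stimulation uses hNppA at 0.1 nM final; luminescence is taken at baseline and 20 min post-agonist.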
# NIH3T3 tox = NIH 3T3 cell cytotoxicity; NIH 3T3 viability, CellTiter-Glo ATP luminescence, 48-72 h; Potency, µM (series often up to 96.7 µM), usual class: inhibitors; 94,000 tested, 4.3% active; active = well fitted curve in the direction sought with a large enough effect; inconclusive = small, poorly fitted or top-dose-only effect, or another doubt; inactive = no such curve, though single readings can be large; an effect the other way counts as inactive or inconclusive; also: nearly all actives have a fitted effect of over 55% in size
#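 NIH 3T3 cells at 400 cells/well received 23 nL of compound by pintool and were incubated 48 or 72 h at 37 °C. Viability was read as ATP-coupled CellTiter-Glo luminescence.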
# NPR1 antag cnf = confirmation of human Npr1 natriuretic peptide receptor antagonists. HEK293 hNpr1 cGMP GloSensor luminescence, ANP-stimulated. shares compounds with hNpr1 antagonist. Potency, µM (titrated, usually from 57.6 µM), hits mostly inhibitors. AID 1347044. 1,400 tested, 76% active; also: nearly all actives have a fitted effect of over 70% in size
# NPR2 antag = hNpr2 antagonism, selectivity versus Npr1; shares compounds with hNpr1 antagonist; HEK293 hNpr2 GloSensor cGMP luminescence, CNP-stimulated; Potency, µM (series often up to 57.6 µM), actives largely listed as inhibitors; 1,400 tested, 67% active; AID 1347046; also: nearly all actives have a fitted effect of over 70% in size
# FLuc counter = inhibits firefly luciferase, false Npr1 antagonist flag | shares compounds with hNpr1 antagonist | purified FLuc enzyme, luminescence, Km substrate | Potency, µM (top dose mostly 57.6 µM), hits mostly inhibitors | 1,400 tested, 0.7% active | AID 1347047; active = well fitted curve in the direction sought with a large enough effect; inconclusive = small, poorly fitted or top-dose-only effect, or another doubt; inactive = no such curve, though single readings can be large; an effect the other way counts as inactive or inconclusive
# GloSensor cGMP = reduces cGMP signal in GloSensor control cells; AID 1347051; Potency, µM (top dose mostly 57.6 µM), actives largely listed as inhibitors; shares compounds with hNpr1 antagonist; 1,400 tested, 69% active; HEK293 GloSensor cGMP, SNP-stimulated, luminescence; also: nearly all actives have a fitted effect of over 70% in size
# A number is an active result; - = inactive; ? = inconclusive; . = no result given. Unless noted, calls follow the shape of the full dose curve.
SMILES,Luciferase inh,HEK293 tox,hNpr1 antagonist,NIH3T3 tox,NPR1 antag cnf,NPR2 antag,FLuc counter,GloSensor cGMP
COC[C@H]1C[C@@H](NC2CCC2)[C@H](O)[C@@H]1O,-,-,-,-,.,.,.,.
CCC(CC)c1cc([C@H]2CN3CC[C@H]2C[C@@H]3CNC(=O)COc2ccccc2)nc(-c2ccncc2)n1,-,28µM,11µM,22µM,17µM,17µM,-,-
CCn1nccc1C(=O)N1[C@H]2CC[C@@H]1c1cnc(-c3ccccc3)nc1C2,-,?,13µM,-,17µM,22µM,-,15µM
CCCS(=O)(=O)N1[C@H]2CC[C@@H]1c1cnc(-c3ccc(F)cc3)nc1C2,-,?,18µM,?,17µM,19µM,-,14µM
O=C(CC1CCCC1)N1[C@H]2CC[C@@H]1c1cnc(-c3ccc(F)cc3)nc1C2,-,?,4µM,-,4.3µM,6.1µM,-,4.3µM
CCn1ccc(C(=O)N2[C@H]3CC[C@@H]2c2cnc(-c4ccc(F)cc4)nc2C3)n1,-,?,-,-,.,.,.,.
CCC1(N2CCN(C(=O)Cc3c[nH]c4ccccc34)CC2)CCN(S(C)(=O)=O)C1 (centres undefined),-,-,-,-,.,.,.,.
O=[S+]1([O-])NC2(CCN(Cc3ccncc3)C2)CNc2ccccc21 (centres undefined),-,-,-,-,.,.,.,.
COc1ccccc1C(=O)N1[C@H]2CC[C@@H]1c1cnc(-c3ccc(F)cc3)nc1C2,-,?,8.9µM,?,17µM,15µM,-,12µM
O=C(c1ccsc1)N1[C@H]2CC[C@@H]1c1cnc(-c3ccc(F)cc3)nc1C2,-,40µM,8.9µM,-,14µM,11µM,-,12µM
O=C(CCc1c[nH]c2ccccc12)N1[C@H]2CC[C@@H]1c1cnc(-c3ccccc3)nc1C2,-,-,-,-,.,.,.,.
O=S(=O)(NC[C@H]1C[C@@H]2CCN1C[C@@H]2CN1CCN(c2ccccc2)CC1)c1ccccc1,-,?,-,?,.,.,.,.

# High-throughput results as filed in PubChem BioAssay.
